{
  "source": "ChEMBL document CHEMBL4513216",
  "about": "“Probing the Open Global Health Chemical Diversity Library for Multistage-Active Starting Points for Next-Generation Antimalarials” (ACS Infect Dis, 2020)",
  "note": "Among all 65,000 compounds or so, about 2,100 (3.2%) showed an effect of 50% or more. The median lay at about -52%. For the sample, strong results were picked, then their nearest neighbours and some compounds at random.",
  "data": [
    {"system": "Plasmodium falciparum", "experiment": "Screen against P. falciparum Asexual Blood Stage (ABS), at 5uM", "assay_type": "functional, Dd2", "conditions": "tested at 5 uM", "units": {"INHIBITION": "%"}, "values": [
      {"smiles": "CC(=O)N1CCN(CCNS(=O)(=O)c2cccc(F)c2)CC1", "INHIBITION": -72.6},
      {"smiles": "Cc1ccc(CNC(=O)NC2CCCc3c2cnn3CCO)cn1", "note": "(stereo unspecified)", "INHIBITION": -91.3},
      {"smiles": "CC1CCN(C(=O)CN(Cc2ccco2)C2CC2)CC1", "INHIBITION": -115},
      {"smiles": "CCCNCc1cn(Cc2ccccc2)nc1-c1cccnc1", "INHIBITION": 60},
      {"smiles": "Cc1nccc(C(=O)NC(CN2CCCC2=O)c2ccccc2)n1", "note": "(stereo unspecified)", "INHIBITION": -66.1},
      {"smiles": "CC(C)Nc1ncnc2c1CCN(C(=O)CCc1ccccc1)CC2", "INHIBITION": -74.7},
      {"smiles": "Cc1sc2nc(CCN)nc(N3CCS(=O)(=O)CC3)c2c1C", "INHIBITION": -119},
      {"smiles": "Cc1ccc(CN2CCc3ncnc(OC(C)C)c3CC2)s1", "INHIBITION": 0.437},
      {"smiles": "O=C(Cn1ccc2ccccc21)NC[C@@H]1CCCN2CCCC[C@H]12", "INHIBITION": -14.5},
      {"smiles": "CC(=O)N1[C@H](CN(C)C)C[C@@H]2CN(C(=O)c3cccn3C)CC[C@@H]21", "INHIBITION": 56.5},
      {"smiles": "CC1CN(Cc2nc(Cc3ccccc3F)no2)CCN1C", "note": "(stereo unspecified)", "INHIBITION": -114},
      {"smiles": "NC(=O)c1cccc(C2CCN(c3ncccn3)CC2)n1", "INHIBITION": -58},
      {"smiles": "COc1cc(C(C)NCc2scnc2C)ccc1SC(F)F", "note": "(stereo unspecified)", "INHIBITION": 19.3},
      {"smiles": "Cc1ccc(OCCN2CCCC(c3cc(C(N)=O)[nH]n3)C2)cc1", "note": "(stereo unspecified)", "INHIBITION": -109},
      {"smiles": "CCNC(=O)[C@@H]1C[C@H](N)CN1c1cc(CC)nc(N(C)C)n1", "INHIBITION": -67.6},
      {"smiles": "N#Cc1ccc(CNCCS(=O)(=O)N2CCc3ccccc32)cc1", "INHIBITION": -57.5},
      {"smiles": "CC(C)Oc1ccc(C(=O)N2CCCCC2Cn2cccn2)cn1", "note": "(stereo unspecified)", "INHIBITION": 64.8},
      {"smiles": "CN1CCN(C(CNC(=O)c2ccc(Cl)cc2F)c2cccs2)CC1", "note": "(stereo unspecified)", "INHIBITION": 53.9},
      {"smiles": "Fc1ccc(CN2CCCCC2Cn2cncn2)c2ncccc12", "note": "(stereo unspecified)", "INHIBITION": 65.8},
      {"smiles": "CCN(C(=O)CCOC)C(c1ccc(Cl)cc1)c1ccccn1", "note": "(stereo unspecified)", "INHIBITION": -56.9},
      {"smiles": "CS(=O)(=O)N1CC2(CCCN(CC3CC3)C2)Cc2ccccc21", "note": "(stereo unspecified)", "INHIBITION": 69.8},
      {"smiles": "c1cc(CNCc2ccc(-n3cncn3)nc2)cc(OC2CCCC2)c1", "INHIBITION": -6.1},
      {"smiles": "Cc1cc(=O)[nH]c(=O)n1Cc1ncc(-c2ccccc2C(=O)O)s1", "INHIBITION": -46.1},
      {"smiles": "c1cc(CC2CCCNC2)nc(NCCc2cnccn2)c1", "note": "(stereo unspecified)", "INHIBITION": -96.3},
      {"smiles": "Cc1cc(Oc2ccccc2)nc(C2CCCCN2)n1", "note": "(stereo unspecified)", "INHIBITION": -17.4},
      {"smiles": "COCC(=O)N1C[C@@H]2CCCO[C@@H]2[C@H](N(C)Cc2ccco2)C1", "INHIBITION": -22.6},
      {"smiles": "Cc1cc(-c2cnc(N3CCCCCC3)nc2-c2cccnc2C)on1", "INHIBITION": 3.45},
      {"smiles": "CC(NC1CCN(CCS(C)(=O)=O)CC1)c1cnn(C(C)C)c1", "note": "(stereo unspecified)", "INHIBITION": -83.1},
      {"smiles": "O=S(=O)(c1cccc(Cl)c1)N1CCCC(Cn2cncn2)C1", "note": "(stereo unspecified)", "INHIBITION": -36.3},
      {"smiles": "N#CCCCOc1cccnc1NC(=O)Cc1ccccc1F", "INHIBITION": -150},
      {"smiles": "Cc1ccsc1CN1CCc2c(nc(N3CCCCC3C)[nH]c2=O)C1", "note": "(stereo unspecified)", "INHIBITION": -14.7},
      {"smiles": "COc1ccc(C(C)NC(=O)C2CCN(S(C)(=O)=O)CC2)cc1C", "note": "(stereo unspecified)", "INHIBITION": -118},
      {"smiles": "COc1ccc(CN2C[C@H]3CN(c4ccsc4)C(=O)[C@H]3C2)cc1", "INHIBITION": -68.6},
      {"smiles": "COCCN1C[C@@H]2[C@@H](OC)CCN(Cc3cccs3)[C@@H]2C1", "INHIBITION": 66.1},
      {"smiles": "CC(CN1CCCC1=O)NC(=O)Nc1ccccc1Cn1cccn1", "note": "(stereo unspecified)", "INHIBITION": -4.06},
      {"smiles": "CCCC(NC(=O)c1cc(C)c(F)cc1F)c1nnn[nH]1", "note": "(stereo unspecified)", "INHIBITION": -94.1},
      {"smiles": "Cc1cnn(CC2CCCN2C(=O)Cc2cccs2)c1", "note": "(stereo unspecified)", "INHIBITION": -35.5},
      {"smiles": "c1ccc(OCC2CC2)c(CNC2CCc3ncnn3C2)c1", "note": "(stereo unspecified)", "INHIBITION": 51.2},
      {"smiles": "O=C(CN1CCCC(Cn2cncn2)C1)NCCCc1ccccc1", "note": "(stereo unspecified)", "INHIBITION": -62.6},
      {"smiles": "CC(=O)N1CC2(CCN(Cc3ccc(Cl)cc3)C2)Cc2ccccc21", "note": "(stereo unspecified)", "INHIBITION": 9.12},
      {"smiles": "CCN1CCN2CCCN(S(=O)(=O)c3ccc(C)cc3C)C2C1=O", "note": "(stereo unspecified)", "INHIBITION": 64.3},
      {"smiles": "CN(Cc1noc(C(C)(C)C)n1)C1CCCN(c2cccnn2)C1", "note": "(stereo unspecified)", "INHIBITION": -18.2},
      {"smiles": "Cc1nc(C(=O)N(C)[C@@H]2CCC[C@@H](Oc3ccccc3)[C@@H]2O)co1", "INHIBITION": -3.45},
      {"smiles": "CNC(=O)CN1CCCC12CCN(C(=O)c1ccc(F)cc1)CC2", "INHIBITION": -39},
      {"smiles": "CN(C)CC1CSCCCN1C(=O)Nc1ccc(C(C)(C)C)cc1", "note": "(stereo unspecified)", "INHIBITION": -12.2},
      {"smiles": "CNC(=O)c1cn[nH]c1C1(C)CCCN(Cc2ccccn2)C1", "note": "(stereo unspecified)", "INHIBITION": 61.9},
      {"smiles": "CCOCC(=O)N1C[C@@H]2COC[C@]2(c2nc(C)no2)C1", "INHIBITION": -63.5},
      {"smiles": "Cc1nnc2ccc(N3CCC(C(=O)Nc4nccs4)CC3)nn12", "INHIBITION": -16.3},
      {"smiles": "CCN(Cc1cc(Cl)ccc1OC)Cc1nccn1C", "INHIBITION": 67.2},
      {"smiles": "CN(CCNC(=O)Nc1ccn(C)n1)Cc1ccc(F)cc1", "INHIBITION": -27.6},
      {"smiles": "O=C(c1cccnc1N1CCCCC1)N1CCCC(n2ccnc2)C1", "note": "(stereo unspecified)", "INHIBITION": 29.5}
    ]}
  ]
}
